Reference: the supplement of paper PMC10849652
Of roughly 8,800 targets only a part is listed; those with a hit were picked by preference. About 0.5% of all pairs of compound and target were hits.

Key:
Assay in all cases: log2 fold change, soluble protein after heating vs DMSO (PISA); higher = thermal stabilisation; K562 lysate, 10 uM; active = over 0.2 and 3.5 SD of the protein, either way, in both replicates (recomputed)
erlotinib = compound: C#Cc1cccc(Nc2ncnc3cc(OCCOC)c(OCCOC)cc23)c1 [erlotinib]
How it was run: (§1)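 K562 pellets were dounce-homogenised in PBS pH 7.4 containing 1 mM MgCl2, and the crude extract, at 1 mg/mL protein, was exposed to 10 μM compound for 30 min. Aliquots were heated for 3 min across 48°C-58°C, pooled, brought to 0.5% NP-40 at 4°C and spun at 21,000xg for 90 min, with the supernatant taken as soluble protein. TMTpro 16plex LC-MS/MS with equalised channel sums quantified that protein. Values are log-two fold changes in thermal stability relative to solvent controls, taken from duplicates.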

[1] = compound: C/C(=N\NC(=O)C1=CC(=CC=C1)S(=O)(=O)N2CCOCC2)/C3=C(C=CC(=C3)Cl)O
How it was run: as §1

[2] = compound: C1=CC(=CC=C1C2=NC3=C(N2)C=C(C=C3)C(=O)N)OC4=CC=C(C=C4)Cl
How it was run: as §1

[3] = compound: C1=CC2=C(C=CC(=C2)/C=C\3/C(=O)NC(=NCC4=CC=CS4)S3)N=C1
How it was run: as §1

[4] = compound: C1=CC2=NC=CN=C2C=C1/C=C/3\C(=O)NC(=O)S3
How it was run: as §1

[5] = compound: C1=CC=C(C=C1)C2=NC(=C(N2)C3=CC=NC=C3)C4=CC(=C(C=C4)Cl)O
How it was run: as §1

[6] = compound: C1=CC=C2C(=C1)C3=NNC4=CC=CC(=C43)C2=O
How it was run: as §1

[7] = compound: C1CCN(C1)C(=O)NC2=CC=CC(=C2)NC3=NC=C(C(=N3)NCCC4=CN=CN4)Br
How it was run: as §1

[8] = compound: C1CN(CCC1(CC2=CC=C(C=C2)Cl)N)C3=NC=NC4=C3C=CN4
How it was run: as §1

IRAK-1-4 Inhibitor I = compound: C1COCCN1CCN2C3=CC=CC=C3N=C2NC(=O)C4=CC(=CC=C4)[N+](=O)[O-] [IRAK-1-4 Inhibitor I]
How it was run: as §1

ibrutinib = compound: C=CC(=O)N1CCC[C@@H](n2nc(-c3ccc(Oc4ccccc4)cc3)c3c(N)ncnc32)C1 [ibrutinib]
How it was run: as §1

[9] = compound: CC(=O)c1cnc2ccc(-c3cc(Cl)c(O)c(Cl)c3)nc2c1N[C@H]1CC[C@H](CN(C)C)CC1
How it was run: as §1

ralimetinib = compound: CC(C)(C)Cn1c(N)nc2ccc(-c3[nH]c(C(C)(C)C)nc3-c3ccc(F)cc3)nc21 [ralimetinib]
How it was run: as §1

[10] = compound: CC(C)(O)CC(=O)NCCn1ccc2ncnc(Nc3ccc(Oc4cccc(C(F)(F)F)c4)c(Cl)c3)c21
How it was run: as §1

[11] = compound: CC(C)C1=C2N=C(C=C(N2N=C1)NCC3=CC=CC=C3)NCCCCCCN
How it was run: as §1

[12] = compound: CC1=C(C(CC(=O)N1)C2=CC=C(C=C2)C(F)(F)F)C(=O)NC3=C(C=C4C(=C3)C=NN4)F
How it was run: as §1

[13] = compound: CC1=C(C2=C(C=C1)C(=O)C3=CC=CC=C3N2CCCN)C
How it was run: as §1

[14] = compound: CC1=C(C=C(C=C1)NC(=O)C2=CC(=CC=C2)C(C)(C)C#N)NC3=CC4=C(C=C3)N=CN(C4=O)C
How it was run: as §1

[15] = compound: CC1=C(C=C(C=C1)NC(=O)C2=CC(=CC=C2)N(C)C)NC(=O)C3=CC=C(C=C3)O
How it was run: as §1

[16] = compound: CC1=CC=C(C=C1)SC2=C3C=C(SC3=CN=C2)C(=O)N
How it was run: as §1

Measured: log2 fold change

WDCP (UniProt Q9H6R7)
inactive: erlotinib -0.06 | [1] 0.091 | [2] 0.079 | [3] 0.018 | [4] 0.024 | [5] 0 | [6] -0.011 | [7] -0.022 | [8] 0.002 | IRAK-1-4 Inhibitor I 0.024 | ibrutinib 0.021 | [9] 0.021 | ralimetinib -0.006 | [10] -0.045 | [11] -0.027 | [12] -0.023 | [13] -0.041 | [14] 0 | [15] 0.01 | [16] 0.049

VPS28 (UniProt Q9UK41)
UniProt Q9UK41, sequence (Q9UK41 whole entry, looked up): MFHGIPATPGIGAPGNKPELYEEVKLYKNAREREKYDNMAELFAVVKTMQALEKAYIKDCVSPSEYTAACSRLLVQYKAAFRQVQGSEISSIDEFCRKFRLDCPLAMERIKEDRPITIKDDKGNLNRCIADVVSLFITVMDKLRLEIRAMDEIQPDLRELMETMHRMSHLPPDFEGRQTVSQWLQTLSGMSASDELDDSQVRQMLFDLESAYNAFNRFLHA
inactive: erlotinib 0.707 | [1] -0.039 | [2] 0.004 | [3] -0.005 | [4] 0.041 | [5] 0.028 | [6] -0.036 | [7] -0.006 | [8] -0.018 | IRAK-1-4 Inhibitor I -0.036 | ibrutinib 0.109 | [9] -0.02 | ralimetinib 0.009 | [10] 0.046 | [11] -0.004 | [12] -0.005 | [13] 0.019 | [14] -0.092 | [15] 0.028 | [16] 0.019

WDR36 (UniProt Q8NI36)
UniProt Q8NI36, sequence (Q8NI36 whole entry, looked up): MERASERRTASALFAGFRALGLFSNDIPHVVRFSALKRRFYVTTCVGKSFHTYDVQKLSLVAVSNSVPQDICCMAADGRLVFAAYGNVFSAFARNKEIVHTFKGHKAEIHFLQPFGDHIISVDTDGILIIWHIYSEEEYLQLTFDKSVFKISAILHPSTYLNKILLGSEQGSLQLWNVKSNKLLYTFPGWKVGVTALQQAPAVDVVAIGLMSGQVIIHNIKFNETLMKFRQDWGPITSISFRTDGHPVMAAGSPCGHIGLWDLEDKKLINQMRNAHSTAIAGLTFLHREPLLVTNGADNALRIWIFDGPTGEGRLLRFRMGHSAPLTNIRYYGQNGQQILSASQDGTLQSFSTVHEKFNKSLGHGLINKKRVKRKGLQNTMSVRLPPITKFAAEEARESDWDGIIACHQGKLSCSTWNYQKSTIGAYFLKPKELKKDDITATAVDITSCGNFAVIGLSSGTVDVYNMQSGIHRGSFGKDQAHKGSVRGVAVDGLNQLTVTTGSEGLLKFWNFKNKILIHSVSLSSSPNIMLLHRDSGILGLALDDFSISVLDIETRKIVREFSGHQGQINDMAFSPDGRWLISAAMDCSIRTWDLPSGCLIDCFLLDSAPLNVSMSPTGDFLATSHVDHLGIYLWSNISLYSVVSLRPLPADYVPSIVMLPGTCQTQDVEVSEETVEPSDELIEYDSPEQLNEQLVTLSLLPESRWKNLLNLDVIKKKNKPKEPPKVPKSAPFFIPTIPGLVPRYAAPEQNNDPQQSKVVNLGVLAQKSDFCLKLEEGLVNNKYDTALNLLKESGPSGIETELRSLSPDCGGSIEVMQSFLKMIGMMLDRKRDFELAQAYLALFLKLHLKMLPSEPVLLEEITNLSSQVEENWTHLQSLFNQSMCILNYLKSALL
inactive: erlotinib 0 | [1] 0.02 | [2] -0.031 | [3] 0.027 | [4] -0.025 | [5] 0.017 | [6] 0.008 | [7] 0.014 | [8] 0.004 | IRAK-1-4 Inhibitor I -0.049 | ibrutinib -0.02 | [9] -0.01 | ralimetinib 0.019 | [10] -0.004 | [11] 0.03 | [12] 0.048 | [13] 0 | [14] 0.019 | [15] 0.013 | [16] 0.033

ZNF451 (UniProt Q9Y4E5)
inactive: erlotinib 0.036 | [1] -0.064 | [2] -0.007 | [3] -0.002 | [4] -0.032 | [5] 0.002 | [6] -0.014 | [7] -0.096 | [8] 0.026 | IRAK-1-4 Inhibitor I -0.009 | ibrutinib 0.004 | [9] 0.019 | ralimetinib 0.02 | [10] 0.007 | [11] -0.011 | [12] 0.033 | [13] -0.003 | [14] -0.012 | [15] 0.019 | [16] 0.055

YRDC (UniProt Q86U90)
inactive: erlotinib 0.009 | [1] 0.03 | [2] -0.001 | [3] -0.018 | [4] -0.021 | [5] 0.036 | [6] 0.081 | [7] -0.065 | [8] 0.006 | IRAK-1-4 Inhibitor I -0.02 | ibrutinib 0.01 | [9] -0.002 | ralimetinib 0.025 | [10] -0.012 | [11] 0.027 | [12] -0.006 | [13] -0.015 | [14] 0.021 | [15] 0.007 | [16] 0.008

ZMYM2 (UniProt Q9UBW7)
inactive: erlotinib 0.036 | [1] -0.049 | [2] 0.038 | [3] 0.073 | [4] -0.022 | [5] 0.053 | [6] -0.05 | [7] -0.209 | [8] 0.116 | IRAK-1-4 Inhibitor I 0.07 | ibrutinib -0.029 | [9] -0.059 | ralimetinib -0.037 | [10] -0.106 | [11] -0.039 | [12] -0.008 | [13] -0.018 | [14] 0.004 | [15] 0.04 | [16] -0.068

UNC45A (UniProt Q9H3U1)
inactive: erlotinib 0.016 | [1] 0.014 | [2] -0.039 | [3] -0.006 | [4] 0.001 | [5] -0.024 | [6] -0.037 | [7] -0.015 | [8] -0.002 | IRAK-1-4 Inhibitor I -0.001 | ibrutinib 0.002 | [9] -0.008 | ralimetinib 0.03 | [10] -0.012 | [11] -0.009 | [12] -0.007 | [13] 0.002 | [14] 0.004 | [15] 0.002 | [16] -0.007

UQCC2 (UniProt Q9BRT2)
UniProt Q9BRT2, sequence (Q9BRT2 whole entry, looked up): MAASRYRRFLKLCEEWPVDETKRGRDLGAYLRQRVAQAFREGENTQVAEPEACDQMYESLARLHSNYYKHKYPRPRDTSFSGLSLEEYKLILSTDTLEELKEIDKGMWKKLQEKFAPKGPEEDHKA
inactive: erlotinib 0.037 | [1] 0.044 | [2] -0.039 | [3] 0.06 | [4] 0.001 | [5] -0.007 | [6] 0 | [7] -0.05 | [8] -0.023 | IRAK-1-4 Inhibitor I 0.016 | ibrutinib 0.054 | [9] 0 | ralimetinib 0.006 | [10] 0.01 | [11] 0.018 | [12] -0.022 | [13] 0.016 | [14] 0.007 | [15] -0.016 | [16] -0.012

UTP18 (UniProt Q9Y5J1)
UniProt Q9Y5J1, sequence (Q9Y5J1 whole entry, looked up): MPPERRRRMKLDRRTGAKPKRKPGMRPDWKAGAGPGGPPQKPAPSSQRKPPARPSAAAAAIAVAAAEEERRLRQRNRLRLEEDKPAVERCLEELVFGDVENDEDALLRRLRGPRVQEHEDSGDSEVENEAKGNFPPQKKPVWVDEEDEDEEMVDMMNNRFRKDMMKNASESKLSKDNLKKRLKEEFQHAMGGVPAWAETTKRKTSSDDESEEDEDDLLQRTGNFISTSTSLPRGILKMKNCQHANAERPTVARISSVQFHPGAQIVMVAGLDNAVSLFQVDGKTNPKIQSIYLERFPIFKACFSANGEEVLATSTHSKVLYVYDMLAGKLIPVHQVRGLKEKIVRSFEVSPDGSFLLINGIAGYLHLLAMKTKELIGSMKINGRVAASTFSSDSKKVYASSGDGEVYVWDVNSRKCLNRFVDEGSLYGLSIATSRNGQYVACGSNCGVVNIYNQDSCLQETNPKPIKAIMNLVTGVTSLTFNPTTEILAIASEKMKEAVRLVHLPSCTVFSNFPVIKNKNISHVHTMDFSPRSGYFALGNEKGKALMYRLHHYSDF
inactive: erlotinib 0.055 | [1] 0.072 | [2] 0.051 | [3] -0.056 | [4] 0.129 | [5] 0.038 | [6] -0.068 | [7] -0.122 | [8] 0.107 | IRAK-1-4 Inhibitor I -0.031 | ibrutinib 0.125 | [9] -0.031 | ralimetinib 0.002 | [10] -0.017 | [11] 0.033 | [12] 0.057 | [13] -0.085 | [14] -0.017 | [15] 0.028 | [16] 0.023

USP9X (UniProt Q93008)
inactive: erlotinib 0.034 | [1] 0.013 | [2] -0.008 | [3] 0.015 | [4] 0.014 | [5] 0.003 | [6] -0.019 | [7] -0.005 | [8] -0.013 | IRAK-1-4 Inhibitor I 0.022 | ibrutinib -0.003 | [9] 0.001 | ralimetinib 0.025 | [10] -0.024 | [11] -0.032 | [12] -0.008 | [13] 0.009 | [14] -0.021 | [15] 0.043 | [16] 0.011

WDR20 isoform 7 (UniProt Q8TBZ3)
inactive: erlotinib -0.001 | [1] -0.105 | [2] 0.043 | [3] 0.04 | [4] -0.117 | [5] 0.094 | [6] -0.016 | [7] -0.05 | [8] 0.092 | IRAK-1-4 Inhibitor I 0.026 | ibrutinib 0.003 | [9] -0.001 | ralimetinib 0.088 | [10] -0.023 | [11] -0.019 | [12] 0.087 | [13] 0.044 | [14] 0.058 | [15] -0.003 | [16] 0.014

YTHDF3 (UniProt Q7Z739)
inactive: erlotinib -0.009 | [1] -0.003 | [2] -0.035 | [3] -0.029 | [4] 0.089 | [5] -0.183 | [6] 0.003 | [7] -0.04 | [8] 0.036 | IRAK-1-4 Inhibitor I 0.12 | ibrutinib -0.026 | [9] 0.066 | ralimetinib -0.014 | [10] -0.033 | [11] 0.008 | [12] 0.017 | [13] 0.074 | [15] 0.009 | [16] 0.096
active: [14] -0.334

ZC3H13 (UniProt Q5T200)
inactive: erlotinib 0.081 | [1] 0.003 | [2] 0.034 | [3] -0.027 | [4] -0.071 | [5] 0.075 | [6] -0.045 | [7] -0.016 | [8] -0.043 | IRAK-1-4 Inhibitor I 0.007 | ibrutinib 0.046 | [9] 0.009 | ralimetinib -0.003 | [10] -0.072 | [11] 0.058 | [12] -0.101 | [13] 0.046 | [14] 0.08 | [15] -0.01 | [16] -0.022

UNC13D (UniProt Q70J99)
UniProt Q70J99, sequence (Q70J99 whole entry, looked up): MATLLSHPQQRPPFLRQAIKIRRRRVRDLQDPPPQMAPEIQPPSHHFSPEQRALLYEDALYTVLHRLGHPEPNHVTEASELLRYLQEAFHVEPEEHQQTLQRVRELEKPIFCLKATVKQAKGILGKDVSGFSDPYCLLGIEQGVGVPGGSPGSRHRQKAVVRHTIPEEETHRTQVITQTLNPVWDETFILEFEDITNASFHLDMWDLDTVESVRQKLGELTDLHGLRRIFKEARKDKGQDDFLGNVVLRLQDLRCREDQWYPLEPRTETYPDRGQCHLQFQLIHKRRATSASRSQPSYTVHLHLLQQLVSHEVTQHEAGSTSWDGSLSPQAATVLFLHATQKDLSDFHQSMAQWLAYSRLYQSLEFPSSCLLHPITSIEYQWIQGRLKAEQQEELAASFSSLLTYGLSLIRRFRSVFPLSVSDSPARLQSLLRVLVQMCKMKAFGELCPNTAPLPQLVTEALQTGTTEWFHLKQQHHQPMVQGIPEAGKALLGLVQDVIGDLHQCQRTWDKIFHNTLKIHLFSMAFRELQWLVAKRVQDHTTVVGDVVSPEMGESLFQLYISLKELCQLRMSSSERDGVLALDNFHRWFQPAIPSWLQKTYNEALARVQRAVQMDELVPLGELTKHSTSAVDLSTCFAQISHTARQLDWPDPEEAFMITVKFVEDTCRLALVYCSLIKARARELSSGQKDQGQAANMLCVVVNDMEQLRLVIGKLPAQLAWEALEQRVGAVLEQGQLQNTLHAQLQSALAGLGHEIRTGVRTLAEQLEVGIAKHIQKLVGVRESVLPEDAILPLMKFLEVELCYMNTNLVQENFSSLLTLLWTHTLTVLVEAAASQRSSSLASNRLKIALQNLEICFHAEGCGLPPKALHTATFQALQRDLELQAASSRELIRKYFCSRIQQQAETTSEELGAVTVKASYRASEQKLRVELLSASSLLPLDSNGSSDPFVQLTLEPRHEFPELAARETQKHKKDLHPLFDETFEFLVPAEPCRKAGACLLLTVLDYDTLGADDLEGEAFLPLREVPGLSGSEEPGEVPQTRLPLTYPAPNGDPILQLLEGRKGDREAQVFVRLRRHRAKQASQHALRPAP
inactive: erlotinib 0.019 | [1] 0.023 | [2] -0.049 | [3] 0.02 | [4] 0.025 | [5] -0.007 | [6] -0.009 | [7] 0.005 | [8] 0.013 | IRAK-1-4 Inhibitor I 0.022 | ibrutinib -0.043 | [9] -0.005 | ralimetinib 0.031 | [10] -0.014 | [11] 0.018 | [12] 0.016 | [13] 0.015 | [14] 0.012 | [15] 0.025 | [16] -0.015

WDHD1 (UniProt O75717)
UniProt O75717, sequence (O75717 whole entry, looked up): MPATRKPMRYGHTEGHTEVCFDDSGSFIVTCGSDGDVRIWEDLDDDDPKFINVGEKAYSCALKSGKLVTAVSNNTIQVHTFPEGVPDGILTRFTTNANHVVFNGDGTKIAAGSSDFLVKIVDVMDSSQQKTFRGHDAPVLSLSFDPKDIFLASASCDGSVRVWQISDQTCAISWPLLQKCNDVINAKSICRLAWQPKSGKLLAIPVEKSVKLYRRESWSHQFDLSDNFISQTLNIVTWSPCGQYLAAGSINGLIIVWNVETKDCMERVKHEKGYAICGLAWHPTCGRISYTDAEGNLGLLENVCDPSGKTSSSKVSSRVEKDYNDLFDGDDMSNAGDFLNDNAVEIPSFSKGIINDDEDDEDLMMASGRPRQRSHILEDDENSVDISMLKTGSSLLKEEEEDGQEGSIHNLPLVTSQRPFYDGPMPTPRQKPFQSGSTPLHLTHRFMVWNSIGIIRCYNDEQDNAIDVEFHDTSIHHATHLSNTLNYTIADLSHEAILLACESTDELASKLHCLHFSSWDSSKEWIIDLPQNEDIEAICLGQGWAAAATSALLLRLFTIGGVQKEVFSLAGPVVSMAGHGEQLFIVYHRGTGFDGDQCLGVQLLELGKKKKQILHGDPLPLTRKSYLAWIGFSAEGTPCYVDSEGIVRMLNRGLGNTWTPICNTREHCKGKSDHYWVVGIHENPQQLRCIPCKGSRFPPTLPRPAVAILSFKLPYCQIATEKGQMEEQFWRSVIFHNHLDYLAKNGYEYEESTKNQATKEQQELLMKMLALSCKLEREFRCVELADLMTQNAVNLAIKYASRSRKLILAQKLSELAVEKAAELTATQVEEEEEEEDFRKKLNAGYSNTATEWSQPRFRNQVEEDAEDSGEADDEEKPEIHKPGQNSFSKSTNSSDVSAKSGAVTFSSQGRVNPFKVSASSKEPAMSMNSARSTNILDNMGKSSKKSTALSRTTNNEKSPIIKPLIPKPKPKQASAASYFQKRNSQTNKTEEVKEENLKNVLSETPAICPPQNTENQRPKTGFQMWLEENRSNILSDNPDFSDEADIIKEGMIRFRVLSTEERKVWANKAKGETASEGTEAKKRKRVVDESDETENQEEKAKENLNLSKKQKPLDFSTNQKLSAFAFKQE
inactive: erlotinib 0.013 | [1] 0.025 | [2] -0.004 | [3] 0.019 | [4] 0.002 | [5] 0.006 | [6] -0.005 | [7] 0 | [8] 0.025 | IRAK-1-4 Inhibitor I -0.017 | ibrutinib 0.024 | [9] -0.002 | ralimetinib 0.005 | [10] -0.01 | [11] -0.027 | [12] 0.007 | [13] -0.002 | [14] -0.002 | [15] 0.016 | [16] -0.005

ZNF217 (UniProt O75362)
UniProt O75362, sequence (O75362 whole entry, looked up): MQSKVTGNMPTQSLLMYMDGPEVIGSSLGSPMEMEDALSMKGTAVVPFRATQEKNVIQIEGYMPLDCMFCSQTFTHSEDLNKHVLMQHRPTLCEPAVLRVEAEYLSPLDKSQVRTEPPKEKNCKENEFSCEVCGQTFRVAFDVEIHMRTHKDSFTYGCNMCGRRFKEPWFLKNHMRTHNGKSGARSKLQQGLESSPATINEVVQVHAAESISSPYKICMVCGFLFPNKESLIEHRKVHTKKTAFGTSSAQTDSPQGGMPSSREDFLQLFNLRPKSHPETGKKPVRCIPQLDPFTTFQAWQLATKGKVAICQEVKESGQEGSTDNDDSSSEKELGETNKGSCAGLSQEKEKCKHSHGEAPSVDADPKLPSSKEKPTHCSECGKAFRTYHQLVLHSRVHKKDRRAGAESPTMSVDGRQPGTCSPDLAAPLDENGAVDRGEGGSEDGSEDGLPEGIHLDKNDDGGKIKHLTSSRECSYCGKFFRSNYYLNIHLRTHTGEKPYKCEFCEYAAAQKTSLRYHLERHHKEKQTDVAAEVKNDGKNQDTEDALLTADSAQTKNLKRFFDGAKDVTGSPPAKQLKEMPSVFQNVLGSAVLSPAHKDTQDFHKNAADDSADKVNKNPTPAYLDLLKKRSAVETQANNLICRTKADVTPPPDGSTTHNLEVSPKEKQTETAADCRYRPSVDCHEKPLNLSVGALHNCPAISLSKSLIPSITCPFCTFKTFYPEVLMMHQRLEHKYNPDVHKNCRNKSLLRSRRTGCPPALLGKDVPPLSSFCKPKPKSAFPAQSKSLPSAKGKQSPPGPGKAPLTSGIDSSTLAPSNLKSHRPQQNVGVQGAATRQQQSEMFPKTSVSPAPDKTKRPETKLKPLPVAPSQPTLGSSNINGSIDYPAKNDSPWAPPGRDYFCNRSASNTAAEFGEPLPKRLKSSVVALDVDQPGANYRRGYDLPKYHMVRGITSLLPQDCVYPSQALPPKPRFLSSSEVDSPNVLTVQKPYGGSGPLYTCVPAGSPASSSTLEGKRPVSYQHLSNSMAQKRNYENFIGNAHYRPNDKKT
inactive: erlotinib -0.014 | [1] -0.043 | [2] 0.06 | [3] -0.132 | [4] -0.004 | [5] 0.027 | [6] -0.162 | [7] -0.014 | [8] 0.028 | IRAK-1-4 Inhibitor I 0.007 | ibrutinib -0.033 | [9] 0.053 | ralimetinib 0.017 | [10] -0.014 | [11] -0.061 | [12] -0.005 | [13] -0.022 | [14] 0.002 | [15] 0.025 | [16] -0.031
